About 11,000 (3.5%) of roughly 310,000 compounds were called active. Where a call stands in place of a potency, no number is given. Roughly 8% stayed inconclusive and do not appear here. Many of the other results were omitted from the sample, so actives are more common in it than they were. Unmarked numbers belong to inactive results. Calls come from the whole dose curve; as a rule, active = well fitted inhibition curve with a large enough effect; inconclusive = small, poorly fitted or top-dose-only effect, or effect the other way; inactive = flat fitted curve, though single readings scatter.
Assay: VP16 counterscreen qHTS for inhibitors of ROR gamma transcriptional activity;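 note: Gal4-VP16 expression switched on by copper sulfate through the metallothionein promoter; nearly all actives have a fitted effect of over 50% in size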
Conditions: Drosophila S2 Gal4-VP16 UAS-luciferase, luminescence, 20 h; series mostly up to 53.6 µM
Excerpt: NIH Molecular Libraries Probe Production Network [MLPCN]
NIH Chemical Genomics Center [NCGC]
Assay Provider: Dan Littman, New York University
The retinoic acid-related orphan receptor (ROR) gamma is a transcription factor that has a central role in the differentiation of Th17 cells, a subset of T helper cells that secrete the inflammatory cytokines IL-17, IL-17F, and IL-22. Th17 cells have been implicated in graft versus host disease, autoimmune disease and asthma. ROR gamma is induced in naive T helper cells in the presence of TGF-beta combined with IL-6, IL-21, or IL-23, and thereafter directs the expression of the Th17 lineage cytokines. To identify nonspecific inhibitors, a Drosophila Schneider cell line was stably transfected with two vectors: a gene expressing a fusion of the Gal4 DNA binding domain and VP16 transactivation domain under the control of the metallothionine promoter and a Photinus luciferase reporter regulated by the Gal4 binding site enhancer, UAS. […] Small molecule inhibitors that inhibit components common to the RORgt and VP16 assays, such as the Gal4 DNA binding domain or the UAS luciferase reporter, will be active in both assays and thus scored as nonspecific.
For screening, 600 cells in 4 uL/well were dispensed into white solid 1536-well plates (Grenier) using a solenoid-based dispenser. Following transfer of 23 nL compound or DMSO vehicle by a pin tool, the plates were incubated 1 hr at ambient temperature, and 1 uL/well copper sulfate (700 uM final concentration) was added. The plates were centrifuged 15 s at 1000 RPM and incubated 20 hr at ambient temperature. After addition of 1.5 uL Photinus luciferase detection reagent, the plates were incubated 10 min at ambient temperature and then read by a ViewLux (Perkin Elmer) to detect luminescence.
In the case of CCCCCn1c(=O)c(C(=O)NCc2ccccn2)c(O)c2ccccc21, the Potency is reported as 17.8 µM (active).
For CC(C)(c1ccccc1)c1ccc(O)cc1, the Potency was “inactive”.
In the case of c1ccc(CCCCN2CCC(c3ccccc3)CC2)cc1, the Potency is reported as “inactive”.
With CCN1C[C@]2(C)CC[C@H](O)[C@@]34[C@@H]5CC6[C@@H](OC)C[C@@](O)([C@@H]5[C@@H]6O)[C@H](C[C@@H]23)[C@H]14 the Potency was “inactive”.
For CNC(C)[C@@H](O)c1ccccc1 (some centres not stated), the Potency was “inactive”.
In the case of CCCCC(=O)N/N=C/c1c(O)n(CCC2=CCCCC2)c(=O)[nH]c1=O, the Potency is reported as “inactive”.
With c1ccc2sc(SNC3CCCCC3)nc2c1 the Potency was “inactive”.
In the case of CC(C)(O)c1[se]c2ccccc2c1I, the Potency is reported as “inactive”.
With Clc1ccccc1 the Potency was “inactive”.
For N#Cc1c(Cl)c(Cl)c(Cl)c(C#N)c1Cl, the Potency was 1.78 µM (active).
For CN(C)C[C@H]1CCCC[C@]1(O)c1cccc(O)c1, the Potency was “inactive”.
In the case of COC(=O)N1C(c2ccccc2)C1c1ccccc1 (configuration not stated), the Potency is reported as “inactive”.
For O=c1oc2ccccc2c(O)c1C(c1ccccc1O)c1c(O)c2ccccc2oc1=O, the Potency was “inactive”.
In the case of CC(=O)[O][Sn]([c]1ccccc1)([c]1ccccc1)[c]1ccccc1, the Potency is reported as 3.55 µM (active).
In the case of c1ccc(CN2CC[C@@]3(CCCNC3)C2)cc1, the Potency is reported as “inactive”.
For CCCCCCCCc1[se]c2ccccc2c1Br, the Potency was “inactive”.
For Fc1ccc(C(OCCN2CCN(C/C=C\c3ccccc3)CC2)c2ccc(F)cc2)cc1, the Potency was 15.8 µM (active).
With c1ccc(N2CC[C@@]3(CCCNC3)C2)nc1 the Potency was “inactive”.
With CC(C)(C)C(O)(CCc1ccc(Cl)cc1)Cn1cncn1 (configuration not stated) the Potency was “inactive”.
For CN1CCCC(=C(c2cccs2)c2cccs2)C1, the Potency was “inactive”.
With C[C@@H]1C[C@@H]2O[C@H]2/C=C\C=C\C(=O)Cc2c(Cl)c(O)cc(O)c2C(=O)O1 the Potency was 12.6 µM (active).
With CC1=CC(=O)C2=C(C)C[C@H](O)[C@H]3[C@H](C)C(=O)O[C@@H]3C12 (some centres not stated) the Potency was “inactive”.
For CCCCC#N, the Potency was “inactive”.
In the case of C[C@@]12CC[C@H]3[C@@H](CC[C@]4(O)C[C@H](O)CC[C@@]34C=O)[C@]1(O)CC[C@@H]2C1=CC(=O)OC1, the Potency is reported as “inactive”.
For N#CCCCl, the Potency was “inactive”.
In the case of COc1cccc(-c2nc3ccc(N4CCN(C)CC4)cc3[nH]2)c1, the Potency is reported as 2 µM (active).
For CCCCC/C=C\C/C=C\C/C=C\C/C=C\CCCCCC(=O)NCCO, the Potency was “inactive”.
For Cc1cccc(N2C(=O)NC(=O)/C(=C\c3cnn(-c4ccccc4)c3)C2=O)c1, the Potency was 12.6 µM (active).
With CN1CCN(c2cc(N3CCNCC3)ccc2[N+](=O)[O-])CC1 the Potency was “inactive”.
With CCN1C[C@@]2(COC)CC[C@H](OC)[C@]34[C@@H]1[C@]1(OCO[C@@]15C[C@@H](OC)C1C[C@H]3[C@H]5[C@@H]1OC)[C@H](O)[C@@H]24 the Potency was “inactive”.
In the case of ClCCBr, the Potency is reported as “inactive”.
With COc1ccc(C2Oc3c(I)c(OC)cc(OC)c3CC2O)cc1OC (configuration not stated) the Potency was “inactive”.
For CCCCC(=O)N/N=C/c1c(O)n(-c2ccccc2)c(=O)[nH]c1=O, the Potency was “inactive”.
With NC[C@H](O)c1ccc(O)cc1 the Potency was “inactive”.
With CC[C@@H]1CN2CC[C@@H]1C[C@H]2[C@H](O)c1ccnc2ccc(OC)cc12 the Potency was “inactive”.
In the case of Cc1ccc(NC(=O)CN(C)CC(=O)Nc2cccc(F)c2)cc1[N+](=O)[O-], the Potency is reported as 4.47 µM (active).
In the case of CC(Cl)Cl, the Potency is reported as “inactive”.
In the case of N#CC(C#N)=Cc1cc(O)c(O)c([N+](=O)[O-])c1, the Potency is reported as 22.4 µM (active).
For CN1CCN(C(=O)O[C@@H]2c3nccnc3C(=O)N2c2ccc(Cl)cn2)CC1, the Potency was “inactive”.
With COC1=C[C@]23CCCN2CCc2cc4c(cc2[C@@H]3[C@@H]1O)OCO4 the Potency was “inactive”.
For C[C@]12O[C@H](C[C@@]1(O)C(=O)O)n1c3ccccc3c3c4c(c5c6ccccc6n2c5c31)CNC4=O, the Potency was “inactive”.
In the case of CC[C@H]1CN2CCc3cc(OC)c(OC)cc3[C@@H]2C[C@@H]1C[C@H]1NCCc2cc(OC)c(OC)cc21, the Potency is reported as 1.26 µM (active).

Reference: PubChem BioAssay AID2546 (National Center for Advancing Translational Sciences (NCATS), 2010)
Potency is the fitted concentration of half-maximal effect.
